These results are taken from PubChem BioAssay.

Where “and” joins values, the source holds several entries; their conditions need not be identical. Equal entries are not always repeated. A number with no mark means an inactive call. Calls of active or inactive are those of the source.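 How the source made its calls: active means thallium flux through the channel raised or lowered by more than 3 SD from vehicle-only wells, actives on both sides; inactive means the rest.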

Experiment in all cases: modulators of BK channel variants, profiling panel, selectivity assay, cell-based, U2OS BacMam, thallium flux, beta subunits (AID 1259406);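 further: initial slope of Thallos dye fluorescence rise after thallium is added; log ratio against the mean of 0.3% DMSO vehicle wells on the same plate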
In assay [1] the test system is F380Y. The note with it: at 30 µM.
The subject of assay [2] is F380Y/beta1. To be noted: at 30 µM.
The test system of assay [3] is F380Y/beta2Delta. The note with it: at 30 µM.
Assay [4] relates to F380Y/beta4. The note with it: at 30 µM.
The target of assay [5] is Calcium-activated potassium channel subunit alpha-1 (Homo sapiens) + Leucine-rich repeat-containing protein 26 (Homo sapiens) (UniProt Q12791+Q2I0M4). The note with it: F380Y/Slo1WT/gamma1, at 30 µM.
Assay [6] relates to R275C. To be noted: at 30 µM.
Assay [7] concerns R275C/beta1. The note with it: at 30 µM.
The subject of assay [8] is R275C/beta2Delta. To be noted: at 30 µM.
Assay [9] relates to R275C/beta4. To be noted: at 30 µM.
The subject of assay [10] is R275C/Slo1WT/beta2. To be noted: at 30 µM.

Chain of Calcium-activated potassium channel subunit alpha-1 (Homo sapiens) + Leucine-rich repeat-containing protein 26 (Homo sapiens) (Q2I0M4 whole entry, looked up, one chain of several): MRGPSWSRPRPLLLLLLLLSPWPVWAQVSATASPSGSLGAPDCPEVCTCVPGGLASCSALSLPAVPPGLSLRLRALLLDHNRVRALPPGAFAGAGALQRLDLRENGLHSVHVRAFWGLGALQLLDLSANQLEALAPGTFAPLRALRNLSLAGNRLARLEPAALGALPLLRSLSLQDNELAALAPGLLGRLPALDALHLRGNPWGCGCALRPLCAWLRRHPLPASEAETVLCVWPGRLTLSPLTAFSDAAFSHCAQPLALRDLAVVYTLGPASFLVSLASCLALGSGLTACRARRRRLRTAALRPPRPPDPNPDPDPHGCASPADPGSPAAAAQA

`COCc1c(C(C)C)nc(C(C)C)c(/C=C/[C@@H](O)C[C@@H](O)CC(=O)O)c1-c1ccc(F)cc1`: the log fold change Tl+ flux is 0.216 (active) in [1]; 0.473 (active) in assay [2]; 0.143 (active) in assay [3]; 0.268 (active) in assay [4]; 0.103 (active) in [5]; 0.0107 in assay [6]. The log fold change Tl+ flux in assay [7] was 0.391 (active); in assay [8], 0.192 (active); in assay [9], 0.207 (active); in [10], 0.0728.
On to `OCc1cccnc1`, for which the log fold change Tl+ flux was -0.0134 in [1]; -0.0115 in assay [2]; 0.033 in assay [3]; 0.017 in [4]; -0.0204 in [5]; -0.0301 in [6]. Further, the log fold change Tl+ flux in assay [7] is -0.00726; in assay [8], -0.015; in assay [9], -0.00528; in assay [10] it was 0.0162.
In the case of `Cc1nccn1CC1CCc2c(c3ccccc3n2C)C1=O` (stereo not given), the log fold change Tl+ flux in assay [1] is 0.0107 and 0.024; in [2], 0.000378 and -0.0486; in assay [3], -0.00534 and 0.0144; in assay [4], 0.0398 and -0.017; in assay [5] it was -0.0199 and 0.0181; in [6], -0.0259 and 0.0252. The log fold change Tl+ flux in [7] was -0.00728 and 0.00537; in assay [8], -0.00652 and 0.0192; in [9] it was -0.00238 and 0.0058; in [10] it was 0.0288 and 0.00389.
In the case of `CCCN[C@H]1CCc2nc(N)sc2C1`, the log fold change Tl+ flux was 0.0634 and -0.0393 in [1]; 0.0248 in assay [2]; 0.0149 and -0.064 in assay [3]; 0.049 in [4]; -0.0398 and 0.00679 in [5]; -0.0132 and -0.0398 in [6]. Further, the log fold change Tl+ flux in assay [7] is -0.0125 and -0.021; in assay [8] it was -0.0052 and -0.0245; in assay [9], 0.000139; in [10], 0.0182.
As for `OCCOCCN1CCN(C2=Nc3ccccc3Sc3ccccc32)CC1`, the log fold change Tl+ flux is 0.134 (active) in assay [1]; 0.105 (active) in assay [2]; 0.0505 in assay [3]; 0.186 (active) in assay [4]; 0.0336 in assay [5]; -0.011 in assay [6]. The log fold change Tl+ flux in assay [7] was 0.15 (active); in assay [8], 0.106 (active); in [9] it was 0.142 (active); in [10] it was -0.027.
In the case of `CCOC(=O)C1=C(C)NC(C)=C(C(=O)OC)C1c1cccc(Cl)c1Cl` (stereo not given), the log fold change Tl+ flux is 0.00922 in assay [1]; -0.0618 in assay [2]; -0.162 (active) in [3]; -0.261 (active) in assay [4]; 0.00637 in assay [5]; -0.00728 in assay [6]. Also, the log fold change Tl+ flux is -0.0274 in assay [7], 0.0156 in assay [8], 0.114 in assay [9] and -0.0293 in assay [10].
In the case of `Cc1[nH]c(=O)c(C#N)cc1-c1ccncc1`, the log fold change Tl+ flux is 0.00987 in [1]; -0.00723 in assay [2]; -0.015 in [3]; -0.0201 in assay [4]; 0.0127 in assay [5]; -0.0168 in assay [6]. Besides, the log fold change Tl+ flux in [7] was -0.000763; in assay [8] it was 0.0393; in assay [9], 0.0209; in assay [10] it was 0.0443.
Turning to `CNS(=O)(=O)Cc1ccc2[nH]cc(CCN(C)C)c2c1`, the log fold change Tl+ flux in assay [1] is 0.0165; in assay [2], -0.000461; in assay [3] it was 0.0184; in [4], 0.00469; in assay [5] it was -0.0149; in assay [6], 0.0314. Besides, the log fold change Tl+ flux is -0.0158 in assay [7], 0.00098 in assay [8], -0.0449 in assay [9] and 0.0327 in assay [10].
Take `CN(C)CC[C@@H](c1ccc(Br)cc1)c1ccccn1`: the log fold change Tl+ flux is 0.102 in [1]; 0.0384 in [2]; -0.012 in [3]; 0.0692 in assay [4]; 0.0361 in assay [5]; -0.0783 in assay [6]. The log fold change Tl+ flux was 0.0411 in assay [7], 0.0403 in assay [8], 0.00601 in [9] and 0.00129 in assay [10].
Consider `Nc1nc(N)nc(-c2cc(Cl)ccc2Cl)n1`, for which the log fold change Tl+ flux in assay [1] is 0.00819; in assay [2], 0.00785; in assay [3], -0.0416; in assay [4], -0.00342; in assay [5] it was -0.0223; in assay [6] it was -0.0835. Moreover, the log fold change Tl+ flux in [7] is -0.0137; in assay [8], -0.0163; in assay [9], -0.0246; in assay [10], -0.0527.
For `CC1(C)S[C@@H]2[C@H](N=CN3CCCCCC3)C(=O)N2[C@H]1C(=O)O`, the log fold change Tl+ flux is 0.00482 in [1]; 0.0062 in [2]; -0.0627 in assay [3]; -0.00589 in [4]; -0.0112 in assay [5]; 0.00945 in [6]. Besides, the log fold change Tl+ flux in assay [7] is 0.0251; in assay [8], 0.116 (active); in [9] it was -0.0211; in [10], -0.0045.
Turning to `COC(=O)C1=C(C)NC(C)=C(C(=O)OC(C)C)C1c1cccc2nonc12` (stereo not given), the log fold change Tl+ flux in assay [1] is 0.00609; in assay [2], 0.106 (active); in [3], -0.0966; in assay [4], -0.107 (active); in assay [5], 0.00177; in assay [6] it was -0.0742. The log fold change Tl+ flux was -0.015 in assay [7], -0.0967 in [8], -0.00531 in [9] and -0.0356 in [10].
